Test results as given in PubChem BioAssay (NCI).
About 83,000 compounds went through this panel and 20% of them were active in at least one assay; those are over-represented in the sample as a whole.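 Values shown are percent growth following 48 h exposure of cells in 96-well plates to a single concentration of compound; below 10 was considered active.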 Unmarked numbers belong to inactive results. Active and inactive are the calls of the source.

Experiments:
Assay in all cases: NCI-60 one-dose screen, 48 h (100 = growth as untreated, 0 = no growth, -100 = all killed)
Details in all cases: 10 µM unless noted
DU-145 prostate = system: DU-145 prostate
K-562 leukemia = system: K-562 leukemia
MALME-3M melanoma = system: MALME-3M melanoma
MDA-MB-231 breast = system: MDA-MB-231 breast
RXF 393 renal = system: RXF 393 renal
SF-268 CNS = system: SF-268 CNS
SF-295 CNS = system: SF-295 CNS
SF-539 CNS = system: SF-539 CNS
UACC-257 melanoma = system: UACC-257 melanoma
M14 melanoma = system: M14 melanoma
HCT-15 colon = system: HCT-15 colon
HT29 colon = system: HT29 colon
SNB-75 CNS = system: SNB-75 CNS
SNB-19 CNS = system: SNB-19 CNS
PC-3 prostate = system: PC-3 prostate
SK-MEL-5 melanoma = system: SK-MEL-5 melanoma
UACC-62 melanoma = system: UACC-62 melanoma
LOX IMVI melanoma = system: LOX IMVI melanoma
SK-MEL-28 melanoma = system: SK-MEL-28 melanoma
U251 CNS = system: U251 CNS

Structure (SMILES) | growth (DU-145 prostate) | growth (K-562 leukemia) | growth (MALME-3M melanoma) | growth (MDA-MB-231 breast) | growth (RXF 393 renal) | growth (SF-268 CNS) | growth (SF-295 CNS) | growth (SF-539 CNS) | growth (UACC-257 melanoma) | growth (M14 melanoma) | growth (HCT-15 colon) | growth (HT29 colon) | growth (SNB-75 CNS) | growth (SNB-19 CNS) | growth (PC-3 prostate) | growth (SK-MEL-5 melanoma) | growth (UACC-62 melanoma) | growth (LOX IMVI melanoma) | growth (SK-MEL-28 melanoma) | growth (U251 CNS)
C=C(C)[C@@H]1CC[C@]2(COCCCNCCCN)CC[C@]3(C)[C@H](CC[C@@H]4[C@@]5(C)CC[C@H](OCCCN)C(C)(C)[C@@H]5CC[C@]43C)[C@@H]12 | -49.5% (active) | -40% (active) | -88.1% (active) | -85.6% (active) | 28.8% | -35% (active) | 102% | -95.7% (active) | 13.8% | -83% (active) | -88.4% (active) | -79.7% (active) | 10.1% | -78.3% (active) | -10% (active) | 67.2% | -88.1% (active) | -93.8% (active) | 16.1% | –
NS(=O)(=O)Oc1cccc(-c2nc3sccn3c2-c2ccccc2)c1 | 89.9% | 16.7% | 41.3% | 60.3% | 50% | 70.1% | 28.8% | 31.9% | 74.4% | 20.4% | 29% | 27% | -9.42% (active) | 51.1% | 72.4% | 32.3% | 36.3% | – | 60.4% | –
Cc1ccc(Nc2cc(N)nc(N)n2)cc1 | 107% | 87.9% | 102% | 108% | 114% | 93.4% | 103% | 112% | 110% | 104% | 104% | 103% | 84.2% | 110% | 98% | 98.2% | 97.2% | 97.9% | 105% | –
CCCCN(CCC#N)C(N)=O | 97.2% | 115% | 98.4% | 104% | 109% | 99.7% | 111% | 100% | 101% | 112% | 101% | 114% | 105% | 98.9% | – | 99.5% | 95.4% | 105% | 102% | 107%
CCCc1cc(CCC)n2nc(N)nc2n1 | 117% | 121% | 116% | 125% | 102% | 110% | 96.4% | 112% | 118% | 111% | 107% | 108% | 95.6% | 113% | 96.9% | 107% | 111% | 105% | 105% | –
CC(=O)c1c(/C=C/c2ccc(C)cc2)c2ccccc2[nH]c1=O | 94.9% | 90.6% | 121% | 91.7% | 104% | 75.5% | 103% | 86.2% | 81.1% | 104% | 102% | 105% | 73.7% | 73.5% | 81.2% | 95.9% | 80.7% | – | 110% | –
O=C(NC1CCCCCC1)c1ccc2c(=O)n3c(nc2c1)CCCCC3 | 94.3% | 89% | 91.1% | 100% | 105% | 110% | 116% | 89.2% | 112% | 110% | 80.4% | 87.3% | 62.9% | 102% | 92.2% | 94.9% | 93.6% | 96.1% | 108% | –
Cc1ccc2nc(/C=C/c3ccc(N(C)C)cc3)cc(C)c2c1 | 47.2% | 19.8% | 39.8% | 38.4% | 29.4% | 37.3% | 12.5% | 9.33% (active) | 62.1% | 13.2% | 18% | 2.01% (active) | 14.5% | 26.2% | – | 33.3% | 23.2% | – | 48.1% | 26.2%
O=C(/C=C/c1cccc([N+](=O)[O-])c1)c1ccc(Nc2nc(Nc3ccc(F)cc3)nc(Nc3ccc(Cl)cc3)n2)cc1 | 106% | 70% | 105% | 92.2% | 3.04% (active) | 93.8% | 84.8% | 106% | 100% | 92.5% | 83.9% | 88% | 106% | 100% | 88.5% | 87.6% | 93.9% | 84.2% | 97.1% | –
NCCNc1ccc([N+](=O)[O-])cc1 | 126% | 92.4% | 115% | 122% | 123% | 110% | 128% | 107% | 115% | 106% | 108% | 101% | 96.2% | 101% | 105% | 118% | 106% | 105% | 108% | –
O=C(Nc1ccc(Oc2cccc(F)c2)c(Cl)c1)c1cnccn1 | 19.1% | 13.4% | 51.4% | 53.5% | 7.37% (active) | 55.5% | 36% | -3.46% (active) | 64.9% | 25.6% | 31.2% | 9.13% (active) | 0.855% (active) | 40.4% | 16.7% | 9.61% (active) | 33.5% | 43.9% | 60.6% | –
COc1cc(/C=N/NC(=O)c2ccc3nc(-c4ccc(Cl)cc4)[nH]c3c2)cc(OC)c1OC | 97.4% | 32.7% | 28.4% | 103% | 36.3% | 79.7% | 44% | 43.8% | 54.3% | 42% | 96% | 39.9% | 86.6% | 71% | 59.9% | 41.9% | 28.7% | 50.6% | 46.5% | –
COc1cc(CNC(=O)CCCC/C=C/C(C)C)ccc1OCc1cn(-c2ccc(C(F)(F)F)cc2)nn1 | 80.7% | 76.3% | 99.7% | 70.7% | 65.6% | 87.8% | 90.9% | 81.9% | 98.2% | 97.5% | 59.7% | 79% | 49.7% | 76.1% | 62.2% | – | 84.3% | 60.3% | 107% | –
C#CCOc1cccc(-c2ncnc3cc(NC(=O)CCl)ccc23)c1 | 13.9% | 2.03% (active) | -78.8% (active) | -36.4% (active) | -87.9% (active) | -42.2% (active) | 34.4% | -43.9% (active) | 42.8% | -52.3% (active) | -32.9% (active) | -70.7% (active) | 18% | 7.8% (active) | -15.9% (active) | -86% (active) | -41.7% (active) | -83.7% (active) | 20.2% | –
CC(=O)O[C@H]1CC[C@@]2(C)C(=CC[C@@H]3[C@@H]2CC[C@]2(C)C(Cl)=C(c4nc5ccc(Cl)cn5c4NC(C)(C)C)C[C@@H]32)C1 | 95.8% | 85.4% | 66.7% | 87.5% | 90.1% | 101% | 93.2% | 97.6% | 98.9% | 93.1% | 100% | 102% | 76.4% | 85.1% | 82.9% | 95.2% | 73.6% | 89.8% | 94.4% | –
CC1(C)CC[C@]2(CO)CC[C@]3(C)[C@H](CC[C@@H]4[C@@]5(C)CC[C@H](O)C(C)(C)[C@@H]5CC[C@]43C)[C@H]2[C@H]1O | 77.7% | 83.9% | 78.1% | 26.5% | 61.1% | 83.7% | 86.4% | 12.8% | 104% | 99.7% | 93.4% | 56.3% | -33.7% (active) | 96.1% | 68.2% | 91.8% | 90.6% | 76.2% | 91.2% | –
COc1cc(C(=O)c2c(-c3ccccc3)oc3ccccc23)cc(OC)c1O | 26% | 17.4% | 48.5% | 59.7% | -2.49% (active) | 59.9% | 14.3% | 8.35% (active) | 73.2% | 16.6% | 32.1% | 109% | -1.53% (active) | 32.8% | 43.9% | 16.4% | 35.2% | 37.2% | 66% | –
